Reference: PubChem BioAssay (NCI)
About 83,000 compounds went through this panel and 20% of them were active in at least one assay; those are over-represented in the sample as a whole.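 How to read the values: 0–100, growth inhibition (40 = 60% inhibited); 0, no net growth; -100 to 0, cell death (-40 = 40% of starting cells died; -100 = all dead).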 A number with no mark means an inactive call. Calls of active or inactive are those of the source. Rule for the calls: active = growth percent below 10; inactive = the rest.

What follows are compounds tested on HT29 colon (assay: NCI-60 one-dose screen, 48 h (100 = growth as untreated, 0 = no growth, -100 = all killed)). Details: 10 µM unless noted.
`CC1=C(C)C(=O)C(Nc2ccc(C)cc2)=C(Br)C1=O` gave a growth of 108%. With `Cc1ccc(N2CCN(C3=C(Cl)C(=O)c4ncccc4C3=O)CC2)cc1` the growth was 106%. For `COc1ccc2[nH]cc(-c3nc(N)nnc3-c3cn(C)c4ccc(Br)cc34)c2c1`, the growth was 2.43% (active). For `O=C(/C=C/c1ccccc1Cl)Nc1ncc(Cc2cc(Cl)ccc2Cl)s1`, the growth was -18% (active). With `CN(C)S(=O)(=O)c1ccc(-c2nc(C(Cl)Cl)nc3cc(-c4ccc(F)cc4)nn23)cc1` the growth was -5.58% (active). `Fc1ccc(-c2cn3c(-c4c[nH]c5ccc(Br)cc45)csc3n2)cc1` gave a growth of 97.9%. In the case of `C#Cc1nc(/C=C/CCCCCCC(=O)NO)cs1`, the growth is reported as 54.2%. With `C#C[C@]1(O)CC[C@H]2[C@@H]3CC=C4c5sc(Nc6ncccc6C)nc5CC[C@]4(C)[C@H]3CC[C@@]21C` the growth was 25.4%. Compound `CC(C)=CCC[C@](C)(O)[C@H]1CC[C@]2(C)[C@@H]1CC[C@@H]1[C@@]3(C)CC[C@H](N)C(C)(C)[C@@H]3CC[C@]12C` has a growth of 59.6%. In the case of `Cc1cc2nc3c4cc(C#N)ccc4n(CCN(C)C)c3nc2cc1C`, the growth is reported as -44.3% (active). `N#Cc1c(-c2cccs2)cc(-c2cnccn2)nc1SCC(=O)N/N=C/c1ccncc1` gave a growth of 109%. For `CCOC(=O)c1cccc(NC2=C(Cl)C(=O)C(C)=C(C)C2=O)c1`, the growth was 110%. `c1ccc(-c2cn3c(-c4c[nH]c5ccccc45)csc3n2)cc1` showed a growth of 63%. `Cc1cc(Br)ccc1-n1cc(C#N)c(N)c1C(=O)c1ccc(Br)cc1` was tested, and the growth was 102%. With `Cn1cc(-c2cc3ncnc(Nc4ccc(NC(=O)Nc5cc(C(C)(C)C)on5)cc4)c3s2)cn1` the growth was 16.7%. For `Nc1cc(C(=O)N/N=C\c2ccc(OC(F)F)c(OC3CCCC3)c2)nn1CC(O)c1ccccc1` (stereo not given), the growth was 98.2%. Work on `COc1ccc(C2CC(c3cccc(OCCCCOc4cccc(C5=NOC(c6ccc(OC)cc6)C5)c4)c3)=NO2)cc1` (stereo not given) yielded a growth of 69.8%. For `O=C(COc1ccc(/C=C2\C(=O)Nc3ccc(Cl)cc32)cc1)Nc1ccc(Cl)cc1`, the growth was 55.8%. For `Cn1cc(-c2nnc(N)nc2-c2c[nH]c3ccc(F)cc23)c2cc(Br)ccc21`, the growth was 3.17% (active). `C[C@H](Nc1ncnc2ccc(-c3cnc(Cl)c(NS(C)(=O)=O)c3)cc12)c1ccccc1` was tested, and the growth was -28.9% (active). For `O=C(CSc1nc2ccccc2c(=O)n1CCc1ccccc1)Nc1ccc(S(=O)(=O)Nc2ccc(Cl)nn2)cc1`, the growth was 117%. Work on `NS(=O)(=O)c1ccc(Nc2nc(N/N=C/C=C/c3ccccc3)nc(Nc3ccccc3)n2)cc1` yielded a growth of 34.6%. `O=C1[C@H]2Cc3c([nH]c4ccccc34)[C@H](c3ccc(Br)cc3)N2C(=O)CN1C1CCN(CC2CCCCC2)CC1` was tested, and the growth was 11%. For `CCc1cc2c(cc1Cl)nc1c(=O)[nH]c(=O)nc-1n2CCOCC(C)(C)C`, the growth was 58.5%. Compound `COc1ccc(-c2nc(C#N)c(N3CCC(S(=O)(=O)N4CCOCC4)CC3)o2)cc1` has a growth of 101%. Compound `COC(=O)c1ccc(NC2=C(Cl)C(=O)c3nc(C)ccc3C2=O)cc1` has a growth of 90.5%. For `Cc1ccccc1N1CCN(C2=C(Cl)C(=O)c3ncccc3C2=O)CC1`, the growth was 94.9%. Work on `CC[C@]12C=CCN3CC[C@@]4(c5ccc(OC)cc5N(C)[C@H]4[C@@](O)(C(=O)OC)[C@@H]1OC(=O)CCN1CCc4ccccc4C1)[C@@H]32` yielded a growth of 99%. `Cc1nc(N)sc1-c1csc(Nc2ccc(C(F)(F)F)cc2)n1` was tested, and the growth was -27.6% (active). `Cn1cc(-c2nnc(N)nc2-c2c[nH]c3ccc(Br)cc23)c2cc(Br)ccc21` was tested, and the growth was 97.1%. For `C#C[C@]1(O)CC[C@H]2[C@@H]3CC=C4c5sc(N(C)c6ccccc6)nc5CC[C@]4(C)[C@H]3CC[C@@]21C`, the growth was -3.51% (active). In the case of `NS(=O)(=O)c1ccc(Nc2nc(Nc3ccccc3)nc(N3N=C(c4ccc(Cl)cc4)CC3c3ccc(Cl)cc3)n2)cc1` (stereo not given), the growth is reported as 9.63% (active). `O=C(CCCCCCN1CC(=O)N2[C@@H](c3ccc(Cl)s3)c3[nH]c4ccccc4c3C[C@H]2C1=O)NO` was tested, and the growth was 38.9%. In the case of `CCCCc1nc2c(N)nc3ccccc3c2n1Cc1cccc(CN)c1`, the growth is reported as 17.4%. `N#C/C(=C\c1ccc(-c2ccc(Cl)c(Cl)c2)o1)C(=O)Nc1ncc(Cc2ccc(Cl)cc2)s1` showed a growth of 27.9%.
